ST2 inh = inhibitors of human ST2 (IL1RL1) binding to IL-33; Q01638; AlphaLISA ST2-Fc/biotin-IL-33 interaction, 1 h; inhibition, % for hits at 17 µM; 78,000 compounds, 2.3% hits; AID 1259354; in the data active means inhibition above about 30%
Target sequence (Q01638 whole entry, looked up): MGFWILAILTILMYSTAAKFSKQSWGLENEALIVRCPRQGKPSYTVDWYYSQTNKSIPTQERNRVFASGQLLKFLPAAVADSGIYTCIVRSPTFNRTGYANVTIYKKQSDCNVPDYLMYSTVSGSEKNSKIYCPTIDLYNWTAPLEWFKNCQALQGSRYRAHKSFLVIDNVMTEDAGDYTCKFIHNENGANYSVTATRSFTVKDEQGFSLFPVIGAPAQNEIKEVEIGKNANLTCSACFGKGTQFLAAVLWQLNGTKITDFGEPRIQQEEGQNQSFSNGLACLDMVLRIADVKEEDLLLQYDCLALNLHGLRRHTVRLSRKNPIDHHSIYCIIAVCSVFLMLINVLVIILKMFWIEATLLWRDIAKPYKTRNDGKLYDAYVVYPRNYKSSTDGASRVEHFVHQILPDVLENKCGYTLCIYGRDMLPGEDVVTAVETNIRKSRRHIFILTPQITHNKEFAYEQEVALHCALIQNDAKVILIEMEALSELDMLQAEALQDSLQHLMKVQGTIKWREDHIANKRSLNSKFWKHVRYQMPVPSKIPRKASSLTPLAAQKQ
Numbers stand for hits; . = inactive; ! = not confirmed by another sample. This is one part of a sample in which hits are shown more often than they occur.

SMILES | ST2 inh
O=C(Nc1ccccc1)c1cc([N+](=O)[O-])ccc1Cl | .
Fc1ccc(Nc2cccc3nccnc23)cc1 | 49%
CCC(CC)C(=O)Nc1ccc(Nc2nc(C)cc(Nc3ccc(OC)cc3)n2)cc1 | 39.0%
Cn1c(=O)c2c(ncn2Cc2ccccc2C#N)n(C)c1=O | .
O=C1Nc2ccc(Br)cc2C(=O)N2CCN(C(=O)c3cccc(F)c3)C[C@H]12 | 37%
Cc1c(NC(=O)CN2C(=O)c3cccc([N+](=O)[O-])c3C2=O)c(=O)n(-c2ccccc2)n1C | .
O=C(CN1N=NC2C(=O)N(c3ccc(F)cc3)C(=O)C21)Nc1ccccc1 (stereo not drawn) | .
Fc1ccc2c(c1)Sc1ccccc1N2 | 36%
CC(C)c1ccc(N2C(=O)C3C4C=CC(C4)C3C2=O)cc1 (stereo not drawn) | .
CC1=C(C(N)=O)C(c2ccc([N+](=O)[O-])cc2)n2nc(SCc3ccccc3F)nc2N1 (stereo not drawn) | .
O=C(CCCn1c(=O)c2sccc2n(Cc2ccccc2F)c1=O)NCc1ccco1 | .
O=C(NC1CC1)c1cc(=O)[nH]c2ccc(S(=O)(=O)N3CCCCC3)cc12 | .
CC(C)CCCC1CN(C(=O)c2ccc(=O)[nH]n2)CCO1 (stereo not drawn) | .
COc1ccccc1-c1cc(C(=O)Nc2sc3c(c2C#N)CCCC3)no1 | .
O=C(Nc1ccc(Cc2ccncc2)cc1)c1ccc([N+](=O)[O-])cc1Cl | .
Cc1ccc(C)c(NC(=O)CCN2CCC(C(N)=O)CC2)c1 | .
O=c1oc(-c2ccc(Oc3ccccc3)cc2)nc2ccccc12 | .
Cc1ccc2ccccc2c1Cn1c(Cl)nc2c1c(=O)n(C)c(=O)n2C | .
CC(c1ccccc1)n1c(Cc2cccnc2)nnc1SCC(=O)O (stereo not drawn) | .
c1ccc(C2CCN(CCn3cnnc3)CC2)cc1 | .
Cc1cc2n(n1)CCN(c1cc(N3CCOCC3)nc(N)n1)C2 | .
O=C(Nc1ccccc1)N1Cc2[nH]cnc2C[C@H]1c1nc(-c2ccc3ccccc3c2)no1 | 38.0%
O=C(NC1CCCCCC1)c1cnc2n(c1=O)CCS2 | .
Cc1ccc(N=Cc2cccc(C(=O)O)c2O)cc1 | .
NC(N)=NS(=O)(=O)c1ccc(N=Cc2ccc3c(c2)OCO3)cc1 | .
SMILES | ST2 inh
O=C(O)COc1ccc(N2C(=O)c3cccc4cccc(c34)C2=O)cc1 | .
Cc1ccc2c(c1)c1c(n2CCC#N)CCN(C)C1 | 42.0%
CCC(=O)Nc1c(C(=O)Nc2ccccc2F)oc2ccccc12 | .
CC1(C)CC(=O)C2=C(C1)Nc1nc(SCc3ccccc3Cl)nn1C2c1cccnc1 (stereo not drawn) | 31%!
CC(=O)Nc1ccc(N=Cc2nc(-c3ccc(Cl)cc3)oc2O)cc1 | 33.0%
COC(=O)C1=C(C)Nc2nc(SCc3ccccc3)[nH]c(=O)c2C1c1ccncc1 (stereo not drawn) | .
CCC1Oc2ccccc2N(CC(=O)NCCN2CCOCC2)C1=O (stereo not drawn) | .
CC(C)CN(CC(C)C)S(=O)(=O)c1ccc(C(=O)Nc2nc(-c3ccccn3)cs2)cc1 | .
O=C(Nc1nc(-c2cc3ccccc3oc2=O)cs1)c1c(F)cccc1F | .
CC(C)=CC(=O)OC1c2c(ccc3ccc(=O)oc23)OC(C)(C)C1OC(=O)C=C(C)C (stereo not drawn) | .
O=C(Nc1c(F)cccc1F)c1coc(=O)c2ccccc12 | .
Cc1ccccc1OCCCCN1CCCCC1 | .
O=C1Nc2cc(Cl)c(Cl)cc2N(O)N1c1ccc(F)c([N+](=O)[O-])c1 | .
COc1cc(/C=C2\C(=O)N(c3cccc(Cl)c3)N=C2C)cc(OC)c1OC | .
O=C(CS(=O)(=O)c1cccc2nsnc12)N1CC(=O)N(CCc2ccccc2)C(=O)C1 | .
O=C(CC(=O)c1ccc([N+](=O)[O-])cc1)c1ccccc1 | .
O=C(c1cc2ccccc2[nH]c1=O)N1C[C@@H]2C3CCC(CC3)[C@@H]2C1 | .
C=CC(C)(O)CC[C@H]1C(=C)CCC2[C@](C)(C(=O)O)CCC[C@@]21C (stereo partly drawn) | .
CC1CC2c3cccc(C(=O)O)c3C(=O)N2c2ccc(F)cc21 (stereo not drawn) | 32%
O=C(Nc1c(C(=O)Nc2ccc(F)cc2)oc2ccccc12)c1ccc(F)cc1 | .
c1cncc(-c2nc(NC3CCCCC3)c3ccccc3n2)c1 | .
CS(=O)(=O)N1CCN(c2ccc([N+](=O)[O-])c(NCCN3CCOCC3)c2)CC1 | .
COc1ccc(-c2noc([C@@H]3C[C@@H](O)CN3Cc3cccc(C#N)c3)n2)cc1 | 58%
CC(C)NC(=O)CC[C@@H]1CNC(=O)[C@@H]2C[C@H](NC(=S)Nc3ccc(N4CCOCC4)nc3)CN12 | .
COc1ccc(N(C(=O)c2cc(C)cc(C)c2)C2C=CS(=O)(=O)C2)cc1 (stereo not drawn) | .
SMILES | ST2 inh
Cc1cc(C(F)(F)F)n2ncc(C(=O)N3C[C@@H]4[C@H](C3)[C@H]3CC[C@@H]4O3)c2n1 | .
COc1ccc(C2=NN(S(=O)(=O)c3ccccc3)C(c3ccccc3OC)C2)cc1OC (stereo not drawn) | .
Cc1ccccc1NC1=C(N)C(=O)c2ccccc2C1=O | 87%
Nc1nonc1-c1noc(-c2ccc([N+](=O)[O-])cc2Cl)n1 | .
COc1ccc(Cn2cnc([N+](=O)[O-])c2)cc1Br | .
O=C(O)c1ccccc1SC1CC(=O)N(c2ccccc2C(F)(F)F)C1=O (stereo not drawn) | .
COc1ccc(NC(=O)N[C@H]2C[C@@H](c3nc(-c4ccc(OC)cc4)no3)N(C)C2)cc1 | .
CC1=NN(c2ccccc2)C(=O)/C1=C/c1cccc(Br)c1 | .
O=C1c2ccc([N+](=O)[O-])cc2S(=O)(=O)N1c1ccccc1 | .
CCOC(=O)c1[nH]c(C)c(C(=O)N2CCCC(N3CCN(c4ccccc4)CC3)C2)c1C (stereo not drawn) | .
NC(=O)[C@H](Cc1cccs1)NC(=O)C1=C[C@@H](NC(=O)c2ccc(F)c(Cl)c2)[C@@H](O)[C@H](O)C1 | .
CC(=O)OC1(C#CCN2CCCCC2)CCCCC1 | .
CN1c2ccccc2N(C)C1c1ccc2c(c1)OCO2 | .
CCCn1c(CNC(C)=O)nc2ccccc21 | .
O=C(CCS(=O)(=O)Cc1cccc(Cl)c1)N1CCC2(CC1)OCCO2 | .
CC(C)C1CN(C(=O)Cc2ccc3c(c2)OCO3)CCC(=O)N1CC1CC1 (stereo not drawn) | .
O=C(N[C@H]1CCN2C(=O)c3cc(-c4cccc(C(F)(F)F)c4)ccc3NC(=O)[C@@H]2C1)c1ccncc1 | .
CCOC(=O)Nc1ccc(C(C)CC)cc1 (stereo not drawn) | .
CCc1cccc(-n2c(-c3ccco3)nc3c(cnn3-c3ccc(F)cc3)c2=O)c1 | .
COc1ccc(OCc2ccccc2F)c(/C=C2\C(=O)NN(c3ccccc3)C2=O)c1 | 35.0%
CCN(CC)S(=O)(=O)c1cc(C(=O)Nc2ccc(C(=O)O)cc2)ccc1C | .
COc1ccccc1N/C=C(\C#N)c1nc(-c2ccc3c(c2)OCO3)cs1 | 41.0%
O=C(/C=C1\Sc2ccccc2NC1=O)NCc1ccc2c(c1)OCO2 | .
COc1ccc(Nc2cc(C)nc(Nc3ccc(NC(=O)c4ccc(C(F)(F)F)cc4)cc3)n2)cc1 | .
Cc1c(C(=O)N(C)C)sc2[nH]c(=O)n(-c3ccc(F)cc3)c(=O)c12 | .
SMILES | ST2 inh
COc1ccc(CCNc2oc(COc3cccc(C)c3)nc2C#N)cc1 | 30%
COc1ccc(C(CC(=O)N(C)Cc2ncccc2C)c2ccccc2)cc1 (stereo not drawn) | .
Fc1ccc(NC2CCCN(Cc3cccc4ncccc34)C2)cc1 (stereo not drawn) | .
Cc1oc2ccc(O)cc2c1C(=O)N(C)C | .
O=c1oc2ccc(Br)cc2cc1-c1nc(-c2cccs2)cs1 | 30.0%
Cc1ccc(C2=NNC3(S2)C(=O)Nc2ccc(C)cc23)cc1 (stereo not drawn) | 44%
COc1ccc(Cl)cc1/C=C1\C(=O)N(c2cccc(C(=O)O)c2)N=C1C | .
O=C1OC(c2ccc(Br)cc2)=N/C1=C\c1ccccc1 | .

From PubChem BioAssay
